The structures appear in SMILES notation. Hit rate of the full screen: of about 340,000 compounds, about 2,100 (0.62%) were called active.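 How the source made its calls: active means first-screen hits whose inhibition reached a set limit at any dose in the follow-up dose series; inconclusive means inhibition above the set first-screen limit but never retested; inactive means the rest.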 A selection follows. Entries with a potency or affinity are not part of this list.

The target of the assay is Rac GTPase-activating protein 1 (Homo sapiens) (UniProt Q9H0H5). Kind of assay: MgcRacGAP GTPase-activating activity inhibitors, confirmation, biochemical, ADP Hunter fluorescence, primary and confirmatory (AID 624330).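 Further: fluorescence reports GDP produced by GAP-driven GTP hydrolysis.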 Particulars: MgcRacGAP-stimulated Rac1 GTP hydrolysis, at 30 µM, stronger effect = higher value, GST-tagged Rac1 F28L mutant substrate.
Chain of Rac GTPase-activating protein 1 (Homo sapiens) (Q9H0H5 whole entry, looked up): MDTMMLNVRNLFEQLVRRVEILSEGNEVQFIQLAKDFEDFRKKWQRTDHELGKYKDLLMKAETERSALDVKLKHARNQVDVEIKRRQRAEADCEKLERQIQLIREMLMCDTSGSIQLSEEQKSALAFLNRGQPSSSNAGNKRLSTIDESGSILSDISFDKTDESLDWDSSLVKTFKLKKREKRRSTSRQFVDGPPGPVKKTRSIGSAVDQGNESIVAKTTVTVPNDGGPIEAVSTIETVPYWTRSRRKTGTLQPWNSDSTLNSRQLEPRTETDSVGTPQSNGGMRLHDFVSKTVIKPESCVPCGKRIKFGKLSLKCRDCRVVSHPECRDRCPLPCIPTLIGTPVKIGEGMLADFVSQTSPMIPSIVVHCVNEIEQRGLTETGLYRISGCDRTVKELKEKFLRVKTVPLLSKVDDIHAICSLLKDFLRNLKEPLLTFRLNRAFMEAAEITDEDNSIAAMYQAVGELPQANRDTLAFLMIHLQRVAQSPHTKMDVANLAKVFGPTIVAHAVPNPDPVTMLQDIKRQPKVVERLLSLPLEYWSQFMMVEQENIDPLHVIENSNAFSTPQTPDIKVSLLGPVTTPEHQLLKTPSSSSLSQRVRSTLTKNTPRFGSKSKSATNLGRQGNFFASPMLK
With `CC1Cc2ccccc2N1C(=O)CSc1nc2ccccc2s1` (stereo unspecified), the inhibition (as a rule, the relative decrease from the control value, in per cent) was 11.8% (inactive).

Consider `CC(C)=NNC(=O)CN1C(=O)NC2NC(=O)NC21` (stereo unspecified), for which the inhibition is 6.56% (inactive).

Take `CC1(C)C2CCC(CN)C1C2` (stereo unspecified): the inhibition is 5.66% (inactive).

As for `Cc1nnc2sc(SCC(=O)Nc3cccc(Cl)c3)nn2c1=O`, the inhibition is 5.95% (inactive).

On to `COCC(C)n1c(C)cc(C(=O)CSc2nnnn2-c2ccc(O)cc2)c1C` (stereo unspecified), for which the inhibition was 6.49% (inactive).

Take `Cc1cc(/C=C2\NC(=S)N(C)C2=O)ccc1N1CCCC1`: the inhibition was 22.4% (inactive).

With `COc1cc(/C=C2\NC(=S)N(C)C2=O)ccc1OCc1ccccc1F`, the inhibition was -3.41% (inactive).

Regarding `O=C(NN=Cc1ccccc1C(=O)O)c1ccc(NS(=O)(=O)c2cccs2)cc1`, the inhibition was 5.61% (inactive).

Turning to `O=C(Cn1ccccc1=O)Nc1ccc(Cl)c(S(=O)(=O)N2CCCCC2)c1`, the inhibition was 1.69% (inactive).

Consider `Fc1ccc(-c2csc(-c3cccnc3)n2)cc1F`, for which the inhibition was 7.05% (inactive).

For `Fc1ccccc1-c1csc(-c2cccnc2)n1`, the inhibition is -4.78% (inactive).

As for `NC(=O)c1cc(-c2csc(-c3cccnc3)n2)ccc1O`, the inhibition was 18.7% (inactive).

Consider `c1ccc(-c2csc(-c3cccnc3)n2)cc1`, for which the inhibition is 9.56% (inactive).

As to `COc1ccc(NC(=O)Nc2cccc3c2O[C@H](CN(C)S(=O)(=O)c2c(C)noc2C)[C@@H](C)CN([C@H](C)CO)C3=O)cc1`, the inhibition is 6.8% (inactive).

As to `Fc1ccc(-n2cnnn2)c(F)c1`, the inhibition is 3.22% (inactive).

Take `CCCOc1ccc(C(=O)Nc2ccc(N3CCN(C(=O)c4ccco4)CC3)cc2)cc1`: the inhibition was 3.27% (inactive).

Take `CCC(C)[C@H](NC(=O)[C@@H]1Cc2ccccc2CN1)C(=O)Nc1ccc2c(c1)OCO2` (stereo partly specified): the inhibition is -13.9% (inactive).

Take `CCN(CC)c1ccc(S(=O)(=O)N2CCOCC2)cc1NC(=O)COC(=O)/C=C/c1ccccc1`: the inhibition is -3.02% (inactive).

Regarding `COc1cccc(/C=C/C(=O)OCC(=O)Nc2cc(S(=O)(=O)N3CCOCC3)ccc2C)c1`, the inhibition is 2.2% (inactive).

For the molecule `CCN(CC(=O)Nc1cccc(S(=O)(=O)N2CCCC2)c1)CC(=O)Nc1ccccc1OC`, the inhibition was 2.96% (inactive).

With `COc1cc(/C=C/C(=O)OCC(=O)Nc2ccc(C)c(S(=O)(=O)N3CCCCC3)c2)ccc1O`, the inhibition was 13.2% (inactive).

Regarding `COc1cc(/C=C/C(=O)OCC(=O)Nc2cc(S(=O)(=O)N3CCCC3)ccc2Cl)cc(OC)c1OC`, the inhibition was -3.8% (inactive).

`COc1cccc(/C=C/C(=O)OCC(=O)Nc2ccc(S(=O)(=O)N3CCCC3)cc2)c1`: the inhibition was 1.91% (inactive).

On to `CCN(CC)c1ccc(S(=O)(=O)N2CCOCC2)cc1NC(=O)COC(=O)/C=C/c1ccc(C)o1`, for which the inhibition was 2.13% (inactive).

In the case of `COc1cccc(NC(=O)CN(C)C(C)C(=O)Nc2ccc(S(=O)(=O)N3CCCC3)cc2)c1` (stereo unspecified), the inhibition is -2.38% (inactive).

Take `C=CCn1c(C(C)C)nc2ccccc21`: the inhibition is 4.59% (inactive).

Turning to `O=C1CN(C(=O)COC(=O)CCc2ccccc2O)c2ccccc2N1`, the inhibition was 1.54% (inactive).

On to `N#CC1(N2CCN(C(=O)c3ccccc3)CC2)CCCCC1`, for which the inhibition is 8.68% (inactive).

`Clc1ccc(N2CCN(c3ncnc4c3oc3ccccc34)CC2)cc1`: the inhibition is -2.02% (inactive).

For the molecule `CCC(=O)Nc1cccc(C(=O)OCc2cccc([N+](=O)[O-])c2)c1`, the inhibition was 5.63% (inactive).

As for `Cc1cc(C(=O)Nc2c(C)n(C)n(-c3ccccc3)c2=O)on1`, the inhibition was 11.2% (inactive).

With `O=C(c1ccc(F)cc1F)N1CCN(S(=O)(=O)c2ccc3c(c2)OCCO3)CC1`, the inhibition is 7.11% (inactive).

Take `COc1cc2cnc(CCO[C@H]3CCCCO3)cc2cc1OC`: the inhibition is 7.49% (inactive).

Take `COc1ccc(NC(=O)Cc2ccsc2)cc1S(=O)(=O)N1CCOCC1`: the inhibition was -4.48% (inactive).

In the case of `Cc1ccc(-c2onc3ccc(C4OCCO4)cc23)cc1`, the inhibition is 12.2% (inactive).

`CSc1ccccc1NC(=O)NCCCl`: the inhibition is -4.18% (inactive).

As to `CCCN1CCN(CCCNC(=O)C(CC)n2nc(C)n3c(cc4occc43)c2=O)CC1` (stereo unspecified), the inhibition was 10.2% (inactive).

As for `O=C(CCl)Nc1sccc1C(=O)c1ccccc1`, the inhibition was 11.5% (inactive).

On to `CCOc1ccc(C2Nc3ccc4ccccc4c3-c3c2c(=O)oc2ccccc32)cc1` (stereo unspecified), for which the inhibition is 5.67% (inactive).

As to `CC(=O)CCc1c(C)nc2ccc(C(=O)O)cc2c1Cl`, the inhibition was -3.43% (inactive).

With `Cc1nc2ccc(C(=O)O)cc2nc1C`, the inhibition is 8.31% (inactive).

As to `Cc1cc(C)nc(NC2=NCCN2C(=O)NC2CCCCC2)n1`, the inhibition was 1.52% (inactive).

On to `Nc1ncnc2c1ncn2[C@@H]1O[C@H](CNCc2ccccc2OCc2ccc(Cl)cc2Cl)[C@@H](O)[C@H]1O`, for which the inhibition is 6.96% (inactive).

Regarding `COc1ccccc1/C=N/NC(=O)c1ccc(NC(=O)c2ccccc2Br)cc1`, the inhibition was 1.59% (inactive).

Consider `Cc1ccc(NC(=O)NC(=O)CSc2n[nH]c(N)n2)c(C)c1`, for which the inhibition was -33.7% (inactive).

With `Cc1oc(-c2nc3ccccc3n2C)cc1C(=O)c1ccccc1`, the inhibition was -4.53% (inactive).

Consider `O=C(O)c1ccc(NCc2ccc3c(c2)OCO3)cc1`, for which the inhibition is 7.49% (inactive).

Regarding `CC(=O)N1CCN(c2ccc(NC(=O)c3ccc4c(c3)OCO4)cc2)CC1`, the inhibition was 9.85% (inactive).

Turning to `O=C(CN1CCN(Cc2ccc3c(c2)OCO3)CC1)Nc1ccc(N2CCOCC2)cc1`, the inhibition was -4.89% (inactive).

With `O=C(O)c1cc(NCc2ccc3c(c2)OCO3)ccc1N1CCOCC1`, the inhibition is 12.2% (inactive).

Take `O=C(NCc1ccc2c(c1)OCO2)C(=O)NCC1OCCN1S(=O)(=O)c1ccccc1` (stereo unspecified): the inhibition was 4.4% (inactive).

As to `Cc1cccc(OCC(=O)N2CCCc3ccccc32)c1`, the inhibition is -0.63% (inactive).

Turning to `COc1ccc(CN(C)CCCn2cnc(C(=O)Nc3ccc(C)c(C)c3)n2)cc1OC`, the inhibition is 8.28% (inactive).

With `COc1cc(CN2CCN(Cc3ccccc3C(F)(F)F)CC2)cc(OC)c1OC`, the inhibition is 5.51% (inactive).

For `COc1cccc(CN2CCN(c3ncccn3)CC2)c1OC`, the inhibition was 2.75% (inactive).

For the molecule `O=C(c1ccco1)N1CCN(Cc2cccc3ccccc23)CC1`, the inhibition is 15.8% (inactive).

As to `CN1CCN(Cc2cccc(Oc3ccccc3)c2)CC1`, the inhibition is 4.23% (inactive).

As for `COc1ccccc1CN1CCN(C(=O)c2ccco2)CC1`, the inhibition is -1.8% (inactive).

On to `CCN1CCN(Cc2cccc(Oc3ccccc3)c2)CC1`, for which the inhibition was 22.4% (inactive).

`Cc1cc(Br)ccc1NC(=O)CCSc1ccccc1`: the inhibition is 2.79% (inactive).

Regarding `Cc1ccc(NC(=O)c2cc(N(C)C)ccc2[P+](=O)O)cc1`, the inhibition is 4.54% (inactive).

As for `Cc1ccc(C(=O)O)cc1N1CCCC1=O`, the inhibition was -7.73% (inactive).

Take `CCC(Sc1nc2n[nH]c(C)c2c(=N)n1-c1ccc(C)c(Cl)c1)C(=O)N1CCOCC1` (stereo unspecified): the inhibition is 8.01% (inactive).

In the case of `Oc1ccccc1CN1CCCC(N2CCc3ccccc3C2)C1` (stereo unspecified), the inhibition was 12.1% (inactive).

With `c1ccc2c(c1)CCN(C1CCCCC1)C2`, the inhibition was 26.9% (inactive).

As for `COCCN(CCOC)C(=O)COC(=O)c1ccc(Cl)c(S(=O)(=O)N(C)c2ccccc2)c1`, the inhibition was 3.9% (inactive).

Regarding `O=S1(=O)N=C(SCCO)c2ccccc21`, the inhibition was 4.31% (inactive).

As to `CC1=C(SCc2ccccc2)C(=O)c2ccccc2C1=O`, the inhibition is -10.4% (inactive).

For `Cc1ccc(OCCNC(=O)C(C)SCC(=O)Nc2ccc(F)cc2)cc1` (stereo unspecified), the inhibition is 1.75% (inactive).

As for `O=C1C=CC(=O)N1c1ccc(O)cc1`, the inhibition was 15.3% (inactive).

For the molecule `O=C(O)c1ccc2c(c1)C(=O)N(c1ccc(Nc3ccccc3)cc1)C2=O`, the inhibition was 9.3% (inactive).

For `O=C(c1ccc(Cl)c(Cl)c1)c1cc(-c2ccccn2)c(N2CCOCC2)s1`, the inhibition was 6.1% (inactive).

In the case of `O=C(c1ccc(Cl)c(S(=O)(=O)N2CCCC2)c1)N1CCN(c2ccc(F)cc2)CC1`, the inhibition was 6.75% (inactive).

`Cc1ccc(-c2cc(C(=O)N3CCN(c4ccccc4O)CC3)c3ccccc3n2)cc1`: the inhibition was 2.39% (inactive).

In the case of `COc1ccc(-c2cc(C(=O)N3CCN(c4ccccc4)CC3)c3ccccc3n2)cc1`, the inhibition is -2.68% (inactive).

For the molecule `CC(=O)c1ccc(N2CCN(C(=O)c3ccc(C(=O)c4ccccc4)cc3)CC2)cc1`, the inhibition was -1.4% (inactive).

On to `O=C(c1ccccc1)N1CCN(c2ccccc2)CC1`, for which the inhibition was 5.43% (inactive).

On to `O=C(c1cc(C2CC2)nn1-c1ccccc1)N1CCN(c2ccccc2O)CC1`, for which the inhibition is 5.58% (inactive).

`COc1ccc(N2CCN(C(=O)c3cc(C4CC4)nn3-c3ccccc3)CC2)cc1`: the inhibition was 27.4% (inactive).

For the molecule `O=C(c1ccc(Cl)c(S(=O)(=O)N2CCCCC2)c1)N1CCN(c2ccccc2)CC1`, the inhibition was 11.4% (inactive).

For the molecule `CCOC(=O)c1c(C)[nH]c(C(=O)N/N=C/c2ccc(OC)c(OC)c2)c1C`, the inhibition is -4.46% (inactive).

Take `COc1ccc(NC(=O)c2cccc(NC3=NC4CS(=O)(=O)CC4S3)c2)cc1Cl` (stereo unspecified): the inhibition is 10.8% (inactive).

As for `CCc1nnc(N/N=C\c2ccc(OC(C)=O)c(OC)c2)n1N`, the inhibition was 10.6% (inactive).

For `CCC1(CC)C(=O)N(c2ccccc2)C(=N)N(c2ccccc2)C1=O`, the inhibition is -9.62% (inactive).

`N#Cc1cccc(NC(=O)CN2CCN(Cc3ccccc3)CC2)c1`: the inhibition is 10.1% (inactive).

As for `Cc1nc(N)c2c(Cc3cccc4ccccc34)nn(C(C)(C)C)c2n1`, the inhibition was 2.87% (inactive).

`COc1ccccc1CN(C)C(=O)c1sccc1-c1ccccc1`: the inhibition was -0.12% (inactive).

Turning to `Cc1ccc(/C(N)=N/OC(=O)c2ccc3ccccc3c2)cc1`, the inhibition was 7.71% (inactive).

For `O=C(NCCCN1CCOCC1)c1cc(-c2ccc(F)cc2)on1`, the inhibition was 5.56% (inactive).

As for `C/C(=N/NC(=O)CNC(=O)c1cccs1)c1ccc(Cl)cc1`, the inhibition is 5.28% (inactive).

With `COc1cccc(C=Nc2ccc3c(c2)CCC3)c1O`, the inhibition is 6.65% (inactive).

Turning to `COc1ccc(N=Cc2c(O)ccc3ccccc23)cc1`, the inhibition was 14.5% (inactive).

On to `COc1cccc(C=Nc2cc(C)on2)c1O`, for which the inhibition is 10.4% (inactive).

On to `COc1ccc2c(c1)Cc1sc(NC(=O)c3ccccc3)nc1-2`, for which the inhibition is 15.1% (inactive).

As to `COc1ccc2c(c1)CCc1sc(NC(=O)c3ccco3)nc1-2`, the inhibition is 9.86% (inactive).

In the case of `Oc1ccc2ccccc2c1/C=N/c1nc2c(s1)CCCC2`, the inhibition is 16% (inactive).

Values taken from PubChem BioAssay AID624330 (Southern Research Specialized Biocontainment Screening …, 2012).
